According to PubChem BioAssay (NCI):
The panel holds about 83,000 compounds, 20% with a hit somewhere; the sample as a whole holds those more often.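 Plates (96-well) were seeded with cells, treated with compound at one concentration, and incubated for 48 hours before percent growth was determined.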 Values without a mark were called inactive. Calls of active or inactive are those of the source. Rule for the calls: active = growth percent below 10; inactive = the rest.

Tests used:
Experiment in all cases: NCI-60 one-dose screen, 48 h (100 = growth as untreated, 0 = no growth, -100 = all killed)
Conditions in all cases: 10 µM unless noted
NCI-H23 lung = tested on: NCI-H23 lung
NCI-H226 lung = tested on: NCI-H226 lung
NCI-H322M lung = tested on: NCI-H322M lung
HOP-62 NSCLC = tested on: HOP-62 NSCLC
NCI-H460 lung = tested on: NCI-H460 lung
HOP-92 NSCLC = tested on: HOP-92 NSCLC
NCI-H522 lung = tested on: NCI-H522 lung
A549/ATCC NSCLC = tested on: A549/ATCC NSCLC
786-0 renal = tested on: 786-0 renal
COLO 205 colon = tested on: COLO 205 colon
DU-145 prostate = tested on: DU-145 prostate
K-562 leukemia = tested on: K-562 leukemia
MALME-3M melanoma = tested on: MALME-3M melanoma
MDA-MB-231 breast = tested on: MDA-MB-231 breast
RXF 393 renal = tested on: RXF 393 renal
SF-268 CNS = tested on: SF-268 CNS
SF-295 CNS = tested on: SF-295 CNS
SF-539 CNS = tested on: SF-539 CNS
UACC-257 melanoma = tested on: UACC-257 melanoma
M14 melanoma = tested on: M14 melanoma

| Compound | growth (NCI-H23 lung) | growth (NCI-H226 lung) | growth (NCI-H322M lung) | growth (HOP-62 NSCLC) | growth (NCI-H460 lung) | growth (HOP-92 NSCLC) | growth (NCI-H522 lung) | growth (A549/ATCC NSCLC) | growth (786-0 renal) | growth (COLO 205 colon) | growth (DU-145 prostate) | growth (K-562 leukemia) | growth (MALME-3M melanoma) | growth (MDA-MB-231 breast) | growth (RXF 393 renal) | growth (SF-268 CNS) | growth (SF-295 CNS) | growth (SF-539 CNS) | growth (UACC-257 melanoma) | growth (M14 melanoma) |
| --- | --- | --- | --- | --- | --- | --- | --- | --- | --- | --- | --- | --- | --- | --- | --- | --- | --- | --- | --- | --- |
| Cn1cc(-c2cc(N)n3nc(-c4c[nH]c5ccccc45)cc3n2)c2ccccc21 | -73.4% (active) | -38.6% (active) | -80% (active) | -85.4% (active) | -66.6% (active) | -59.5% (active) | -85.1% (active) | -75.2% (active) | -81.6% (active) | -88.6% (active) | -89.1% (active) | 11.4% | -94.8% (active) | -89.8% (active) | -72.5% (active) | -51.3% (active) | -90.3% (active) | -99.5% (active) | -92% (active) | -81.5% (active) |
| O=C(c1ccc(Cl)cc1)C1[C@H](c2ccccc2Cl)[C@@H](c2ccccc2)NC12C(=O)Nc1ccccc12 (stereo not given in full) | -50.2% (active) | -67.5% (active) | 12.5% | -40.9% (active) | -57.2% (active) | -48% (active) | -30.9% (active) | 3.68% (active) | -58.4% (active) | -87.8% (active) | -12.8% (active) | -36.6% (active) | -34.8% (active) | -64.8% (active) | -80.8% (active) | 2.93% (active) | -72.3% (active) | -89.7% (active) | 1.79% (active) | -75.7% (active) |
| COc1ccc2[nH]cc(-c3cc(N)n4nc(-c5c[nH]c6ccccc56)cc4n3)c2c1 | -12.1% (active) | 74.5% | 18.3% | -45.2% (active) | -22.8% (active) | -1.68% (active) | -65.3% (active) | 1.46% (active) | -88.3% (active) | -82.5% (active) | 42.6% | 3.51% (active) | -93.4% (active) | -69.9% (active) | -72.2% (active) | 80.4% | -75.9% (active) | -95.2% (active) | -92.3% (active) | -58.6% (active) |
| COc1ccc(-n2c(NC(=O)N3CCN(C)CC3)c(C#N)c3ccccc32)cc1 | 33.8% | 11.4% | 90.2% | 30.5% | 30.7% | 44% | 61.1% | 45.3% | 44.2% | 65.5% | 41.2% | 58.6% | 38.5% | 29.6% | -9.29% (active) | 29.1% | 47.1% | 14.3% | 60.3% | 54.4% |
| Cc1oc(-c2ccccc2)nc1CN[C@@H]1C[C@@H]2C[C@H]([C@H]1C)C2(C)C | -30% (active) | -29.8% (active) | 57.9% | 75% | 4.28% (active) | -11.4% (active) | 30.8% | 50.9% | 21.8% | -69.3% (active) | 65.5% | 11.6% | -61.7% (active) | 35.2% | -78.7% (active) | 80.8% | 11% | 14.8% | 8.4% (active) | -63.1% (active) |
| CCOC(=O)/C(F)=C/C1CC1C1CCN(C(=O)OC(C)(C)C)CC1 (stereo not given) | 93.8% | 95.2% | 102% | 118% | 98.1% | 119% | 104% | 78.4% | 105% | 72.4% | 73.2% | 76.1% | 94% | 99.3% | 105% | 98.6% | 99.3% | 103% | 111% | 106% |
| c1n[nH]cc1-c1nc2ccc3[nH]ncc3c2c2c1CC1(CCOCC1)CC2 | 44.2% | 27.3% | 48.6% | 55.5% | 29.4% | 70.7% | 7.31% (active) | 44.7% | 48.2% | 30.3% | 41.6% | 39.5% | 22.6% | 59.4% | -15.8% (active) | 34.4% | 65.8% | 26.6% | 53% | 23.9% |
| N#C/C(=C1/C(=O)Nc2ccccc21)c1nnc(NC(=O)c2ccc(-n3c(=O)[nH]c4ccccc4c3=O)cc2)s1 | 30.4% | 34.4% | 53.6% | 53.7% | 6.96% (active) | 56% | 14.3% | 49.8% | 66.1% | -0.152% (active) | 37.4% | 15.9% | 26.9% | 4.04% (active) | 53.4% | 65.4% | 74.5% | 36.4% | 47.9% | 58.2% |
| CS(=O)(=O)Nc1cc(-c2ccc3ncnc(Nc4ccc(OCc5cccnc5)c(Cl)c4)c3c2)cnc1Cl | -26.9% (active) | 23.8% | -2.48% (active) | 24.3% | 35.2% | -27.9% (active) | -4.01% (active) | 45.6% | 2.08% (active) | -73.5% (active) | 16.5% | 9.57% (active) | -34.8% (active) | -57.9% (active) | 0.962% (active) | 14.6% | -14.9% (active) | -38% (active) | 1.79% (active) | 2.98% (active) |
| COc1ccc2[nH]c(=O)c(CSc3ccccc3Nc3nccc(-c4ccc5c(c4)OCO5)n3)cc2c1 | 94.9% | 76.1% | 92.5% | 94.1% | 83.5% | 90.3% | 66.1% | 76.3% | 90.1% | 101% | 78.4% | 52.7% | 99.4% | 93.7% | 79.7% | 73.4% | 104% | 95% | 96.6% | 91.5% |
| CC(C)(C)C(=O)C1CC(C#N)=C2C=Cc3c(ccc4ccccc34)N21 (stereo not given) | 89.2% | 77% | 101% | 88.3% | 97.8% | 70.7% | 83.9% | 81.2% | 76.6% | 93.6% | 102% | 85.4% | 102% | 80.7% | 91.8% | 83.1% | 83.4% | 67.4% | 84.7% | 105% |
| O=[N+]([O-])c1cccc(-c2nnc3c(/C=C/c4ccc(F)cc4)nc4ccccc4n23)c1 | 91.7% | 98.6% | 101% | 97.9% | 90.3% | 80% | 81% | 95% | 93.5% | 126% | 98.7% | 87% | 95.7% | 94.6% | 77.2% | 87.5% | 80.8% | 66.9% | 107% | 108% |
| C[C@@H]1[C@H]2C[C@@H](C[C@H]1NCc1nc3ccccc3n1C1CCCCCC1)C2(C)C | 33% | 57.2% | 95.4% | 88.3% | 56.3% | 28.9% | 22.9% | 71.8% | 63.4% | 58.7% | 88.3% | 24.1% | 51.4% | 77.8% | 19% | 75.6% | 57.6% | 77.1% | 64.7% | 61% |
| CC[C@@]12CC(C(=O)OC)=C3Nc4cc5c(cc4[C@@]34CCN(C[C@H]3O[C@H]31)[C@@H]24)[C@@H]1[C@H](O5)[C@@H](O)[C@@]2(CC)CC(C(=O)OC)=C3Nc4cc(O)ccc4[C@@]34CCN1[C@@H]24 | -53.9% (active) | -50.9% (active) | -43% (active) | -54.4% (active) | -26.6% (active) | -27.3% (active) | -44.9% (active) | 4.31% (active) | -89.3% (active) | -61.5% (active) | 7.47% (active) | -8.19% (active) | -39.6% (active) | -70.4% (active) | -98.4% (active) | 10.3% | -63% (active) | -53.1% (active) | -23.5% (active) | -61.4% (active) |
